Inconclusive results are not listed. The source made the active and inactive calls. Calls come from the whole dose curve; as a rule, active = well fitted cell-killing curve with a large enough effect; inconclusive = small, poorly fitted or top-dose-only effect; inactive = flat fitted curve, though single readings scatter.
% is set by controls: 0 for no effect and ±100 for the full control effect; potency is the fitted concentration of half-maximal effect.

The nature of the experiment: NCATS anti-infectives library activity on HEK293 viability as a counter-qHTS vs the C. elegans viability qHTS (AID 1745854). As to conditions: HEK293 viability counter-screen; series mostly up to 41.8 µM; activity change, negative = cytotoxicity: at the top concentration. In a few lines: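 HEK293 cells, 1500 per well, exposed 24 hr at 37C in 5% CO2 to compounds in a 1:5 titration, up to 41.7 uM final. Viability read as CellTiter-Glo luminescence after 10 min at room temperature.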
Background: qHTS replaces the single test concentration by a dilution series.
`CCOC(=O)c1c(C)sc(-c2c(-c3ccc(OC)c(F)c3)[nH]c3c2c(=O)[nH]c(=O)n3C)c1O`: the “activity change, negative = cytotoxicity” value is -11.4% (inactive).

For the compound `Nc1ccccc1NC(=O)c1cnccn1`, the “activity change, negative = cytotoxicity” value is -13.4% (inactive).

In the case of `CC(=O)Cc1cc(=O)c2c(C)cc(O)c(C3OC(CO)C(O)C(O)C3O)c2o1` (stereo not given), the “activity change, negative = cytotoxicity” value was 2.7% (inactive).

For the compound `COc1cc(O)c2c(=O)cc(-c3ccc(O)cc3)oc2c1`, the “activity change, negative = cytotoxicity” value is -10.3% (inactive).

`CC(=O)Nc1ccc(C)c(C(=O)N[C@H](C)c2cccc3ccccc23)c1`: the “activity change, negative = cytotoxicity” value was 12.2% (inactive).

For the compound `C[C@H]1CC[C@@]2(O)C(C)(C)[C@@H]3CC[C@@]2(C)[C@H]1C3`, the “activity change, negative = cytotoxicity” value is -1.61% (inactive).

With `Cc1ccc(-c2ccc3c(c2)C=C(C(=O)Nc2ccc(C[N+](C)(C)C4CCOCC4)cc2)CCC3)cc1`, the “activity change, negative = cytotoxicity” value was -17.7% (inactive).

With `C[C@@H]1O[C@@H](O[C@@H]2[C@@H](O)[C@H](OCCc3ccc(O)c(O)c3)O[C@H](CO)[C@H]2OC(=O)/C=C/c2ccc(O)c(O)c2)[C@H](O)[C@H](O)[C@H]1O`, the “activity change, negative = cytotoxicity” value is -17.1% (inactive).

With `O=C(O)[C@H]1O[C@@H](Oc2cc3oc(-c4ccccc4)cc(=O)c3c(O)c2O)[C@H](O)[C@@H](O)[C@@H]1O`, the “activity change, negative = cytotoxicity” value was -29.6% (inactive).

For `COc1cc2c(c(OC)c1OC)-c1c(cc(OC)c(OC)c1OC)CC(C)C(C)C2` (stereo not given), the “activity change, negative = cytotoxicity” value was -20.3% (inactive).

For `Cc1nc(N(C)C(=O)Cc2ccc(-c3ccccn3)cc2)sc1S(N)(=O)=O`, the “activity change, negative = cytotoxicity” value was -1.46% (inactive).

On to `COC(=O)c1cc(O)c(O)c(O)c1`, for which the “activity change, negative = cytotoxicity” value was -19.7% (inactive).

`Nc1cc(F)ccc1NC(=O)/C=C/c1cnn(C/C=C/c2ccccc2)c1`: the “activity change, negative = cytotoxicity” value is -3.42% (inactive).

With `Cc1ccc(C(=O)NCCCCCC(=O)Nc2ccccc2N)cc1`, the “activity change, negative = cytotoxicity” value was 17% (inactive).

As for `COc1cnc(-n2cnc(C)n2)c2c1c(C(=O)C(=O)N1CCN(C(=O)c3ccccc3)CC1)cn2COP(=O)(O)O`, the “activity change, negative = cytotoxicity” value was -20.7% (inactive).

As for `COc1ccc(/C=C/C(=O)O)cc1O`, the “activity change, negative = cytotoxicity” value was -5.54% (inactive).

`CC(C)c1cnn2c(NCc3ccccc3-n3cccn3)nc(OC3CCCNC3)nc12` (stereo not given): the “activity change, negative = cytotoxicity” value is -26.4% (inactive).

On to `CCCCc1ccc(O)cc1O`, for which the “activity change, negative = cytotoxicity” value was -9.59% (inactive).

On to `C=C1CCC2C(C)(CO)C(O)CCC2(C)C1C/C=C1\C=COC1=O` (stereo not given), for which the “activity change, negative = cytotoxicity” value is -5.79% (inactive).

`C=C(C)[C@@H]1CC[C@]2(C(=O)O)CC[C@]3(C)[C@H](CC[C@@H]4[C@@]5(C)CC[C@H](OC(=O)CC(C)(C)C(=O)O)C(C)(C)[C@@H]5CC[C@]43C)[C@@H]12`: the “activity change, negative = cytotoxicity” value is 0.694% (inactive).

For the compound `Cc1ccc(N)cc1C(=O)N[C@H](C)c1cccc2ccccc12`, the “activity change, negative = cytotoxicity” value was -18.9% [at 83.3 µM] (inactive).

For the compound `O=C(O)[C@H]1O[C@@H](Oc2cc3oc(-c4ccc(O)cc4)cc(=O)c3c(O)c2O)[C@H](O)[C@@H](O)[C@@H]1O`, the “activity change, negative = cytotoxicity” value is 13.6% (inactive).

Consider `COC(=O)c1cc(OC)c2c(c1-c1c(CO)cc(OC)c3c1OCO3)OCO2`, for which the “activity change, negative = cytotoxicity” value is 1.52% (inactive).

Turning to `CN(C)c1nc2c(Br)c(Br)c(Br)c(Br)c2n1CC(=O)O`, the “activity change, negative = cytotoxicity” value was 7.08% (inactive).

With `Cc1cn([C@H]2O[C@@H](CO)[C@H](O)[C@H]2F)c(=O)[nH]c1=O`, the “activity change, negative = cytotoxicity” value was 1.74% (inactive).

Turning to `Cc1cccc2c3c(ccc12)C1=C(C(=O)C3=O)[C@@H](C)CO1`, the “activity change, negative = cytotoxicity” value was -6.41% (inactive).

On to `C[C@H](NC(=O)[C@H](Cc1ccccc1)NC(=O)OCc1ccccc1)C(=O)CF`, for which the “activity change, negative = cytotoxicity” value was -6.23% (inactive).

In the case of `C=CC(=O)N1C/C(=C\c2ccc([N+](=O)[O-])cc2)C(=O)/C(=C/c2ccc([N+](=O)[O-])cc2)C1`, the Potency is 1.41 µM (active).

Turning to `CC(=O)N[C@@H](CC(=O)O)C(=O)N[C@@H](CCC(=O)O)C(=O)N[C@H](C(=O)N[C@H](C=O)CC(=O)O)C(C)C`, the “activity change, negative = cytotoxicity” value was -18.8% (inactive).

Turning to `O=C(Cc1ccccc1)Nc1nnc(NC2CCN(c3nnc(NC(=O)Cc4ccccc4)s3)CC2)s1`, the “activity change, negative = cytotoxicity” value was -5.28% (inactive).

`COc1ccc(C2C(C#N)=C(N)OC3=C2C(=O)CC(c2cccc4ccccc24)C3)cc1` (stereo not given): the “activity change, negative = cytotoxicity” value is 8.64% (inactive).

On to `O=C1CC(=O)c2c(Cl)c(Cl)c(Cl)c(Cl)c21`, for which the “activity change, negative = cytotoxicity” value was -3.85% (inactive).

As to `Cc1nc2ccccc2c(-c2ccc3c(c2)CCCO3)c1C(OC(C)(C)C)C(=O)O` (stereo not given), the “activity change, negative = cytotoxicity” value is -4.2% (inactive).

With `OC[C@H]1O[C@@H](Oc2c(O)cc(O)cc2/C=C/c2ccc(O)cc2)[C@H](O)[C@@H](O)[C@@H]1O`, the “activity change, negative = cytotoxicity” value is -11.1% (inactive).

`O=C(O)/C(S)=C/c1c[nH]c2ccc(F)cc12`: the “activity change, negative = cytotoxicity” value was 8.22% (inactive).

For the compound `S=C(NCCc1ccccn1)Nc1ccc(Br)cn1`, the “activity change, negative = cytotoxicity” value is -6.44% (inactive).

In the case of `O=C(O)c1cc(-c2ccc(/C=C3\SC(=S)N(Cc4ccccc4)C3=O)o2)ccc1Cl`, the “activity change, negative = cytotoxicity” value was 7.75% (inactive).

As to `CC(C)=CCC/C(C)=C/CC/C(C)=C/C=C/C(C)=C/C(=O)O`, the “activity change, negative = cytotoxicity” value is -12.5% (inactive).

With `Oc1ccc(OC2CCCCO2)cc1` (stereo not given), the Potency was 14.1 µM (active).

For `CC(=O)O[C@@]1(C)C[C@@H](O)[C@]2(O)C=CO[C@@H](OC3OC(CO)C(O)C(O)C3O)[C@@H]21` (stereo not given in full), the “activity change, negative = cytotoxicity” value was 4.77% (inactive).
